Screening results: PubChem, National Center for Advancing Translational Sciences (NCATS)
Sampled rows, rich in hits. Any-hit rate of the full collection: about 6.9%.
HP1b chromo inh – HP1-beta chromodomain-methylated histone interaction inhibition; AID 540317; actives 0.56% (n = 390,000); AlphaScreen HP1-beta / biotin-H3K9me3 peptide binding; Potency, µM (doses to about 114 µM), inactives show top-dose activity change, negative = inhibition, actives largely listed as inhibitors; P83916; note: nearly all actives have a fitted effect of over 70% in size
Target sequence (P83916 whole entry, looked up): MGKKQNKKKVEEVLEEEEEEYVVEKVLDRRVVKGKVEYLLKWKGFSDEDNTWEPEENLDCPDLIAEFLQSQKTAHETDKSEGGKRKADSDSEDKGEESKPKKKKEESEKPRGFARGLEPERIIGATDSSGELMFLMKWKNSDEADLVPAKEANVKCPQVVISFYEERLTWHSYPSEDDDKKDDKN
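AlphaScreen: HP1-beta (50 nM) preformed 30 min with biotin-H3(1-18)K9me3 peptide (50 nM) in PBS pH 7.4, 0.01% Tween-20. Compound added for 30 min at RT, then streptavidin donor/nickel chelate acceptor beads (10 ug/mL) for 30 min.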
L3MBTL1 block – inhibitors of human L3MBTL1 | Potency, µM (doses to about 57.1 µM), inactives show at the highest dose activity, negative = inhibition, hits mostly inhibitors | AlphaScreen L3MBTL1–H3K9me1 peptide binding | actives 0.66% (n = 230,000); note: % is set by controls: 0 for no effect and ±100 for the full control effect; nearly all actives have a fitted effect of over 60% in size
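L3MBTL1 (50 nM) pre-complexed 30 min with biotinylated H3(1-15)K9me1 peptide (75 nM), then compounds added for 30 min at room temperature; AlphaScreen streptavidin donor/nickel chelate acceptor beads (10 ug/mL final) read after 30 min dark incubation.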
JMJD2A Tudor – inhibitors of human JMJD2A Tudor domain. actives 4.4% (n = 390,000). Potency, µM (doses to about 114 µM), without a hit: at the highest dose activity change, negative = inhibition, most hits filed as inhibitors. AlphaScreen JMJD2A-Tudor / H3K4me3 peptide binding; note: % is set by controls: 0 for no effect and ±100 for the full control effect; nearly all actives have a fitted effect of over 50% in size
PLK1 PBD block – blocks phosphopeptide binding to human PLK1 polo-box domain; P53350; Plk1 PBD binding of FITC phosphopeptide, fluorescence polarization; Potency, µM, for the others: max response, negative = inhibition, usual class: inhibitors; actives 2.8% (n = 360,000); note: series mostly up to about 57 µM; % is set by controls: 0 for no effect and ±100 for the full control effect; nearly all actives have a fitted effect of over 65% in size
VDR inhibitor – inhibitors of human vitamin D receptor; P11473; Potency, µM, for the others: max response, negative = inhibition, actives largely listed as inhibitors; VDR-SRC2-3 peptide fluorescence polarization, 2 h; actives 0.93% (n = 400,000); note: % is set by controls: 0 for no effect and ±100 for the full control effect
Target sequence (P11473 whole entry, looked up): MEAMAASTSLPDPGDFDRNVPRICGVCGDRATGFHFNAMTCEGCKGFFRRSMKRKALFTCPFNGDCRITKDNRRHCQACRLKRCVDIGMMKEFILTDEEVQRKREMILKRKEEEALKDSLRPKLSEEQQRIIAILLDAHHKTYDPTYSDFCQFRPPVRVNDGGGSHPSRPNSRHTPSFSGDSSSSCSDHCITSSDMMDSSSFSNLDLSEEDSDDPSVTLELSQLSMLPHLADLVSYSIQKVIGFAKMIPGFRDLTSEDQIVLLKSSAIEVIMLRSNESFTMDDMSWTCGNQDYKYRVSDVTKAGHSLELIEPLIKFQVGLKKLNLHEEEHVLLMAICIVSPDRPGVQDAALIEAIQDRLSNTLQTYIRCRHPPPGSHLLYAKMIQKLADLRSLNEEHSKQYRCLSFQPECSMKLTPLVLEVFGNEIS
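The screen uses fluorescence polarization to detect compounds that interfere with recruitment of the SRC2-3 coactivator peptide to VDR; plates are read after 2 h at room temperature.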
BAZ2B block – blocks human BAZ2B | Q9UIF8 | AlphaScreen BAZ2B-H3K14Ac peptide displacement | Potency, µM (top dose mostly 114 µM), for inactives: top-dose activity change, negative = inhibition, usual class: inhibitors | actives 4.4% (n = 360,000) | AID 504333; note: % is set by controls: 0 for no effect and ±100 for the full control effect; nearly all actives have a fitted effect of over 60% in size
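Multi-concentration screen (max 110 uM) measuring displacement of acetylated histone H3 peptide from BAZ2B by AlphaScreen, using 50 nM protein, 50 nM peptide and 10 ug/mL streptavidin donor plus Ni-chelate acceptor beads.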
Active calls of the source: *; ? = inconclusive; . = no result given; [ ] = dose if it differs, or a comment. Calls come from the whole dose curve; as a rule, active = well fitted curve in the direction sought with a large enough effect; inconclusive = small, poorly fitted or top-dose-only effect, or another doubt; inactive = no such curve, though single readings can be large; an effect the other way counts as inactive or inconclusive. Potency is the fitted concentration of half-maximal effect.

SMILES	HP1b chromo inh	L3MBTL1 block	JMJD2A Tudor	PLK1 PBD block	VDR inhibitor	BAZ2B block
O=C(CCCn1c(=O)c2cccn2c2cccnc21)Nc1ccccc1C(F)(F)F	16.4%	.	-18.7%	.	12.5%	-9.3%
O=C(CSc1nc2ccccc2s1)NCc1cc([N+](=O)[O-])ccc1O	18.3%	-8.1%	-32.4%	18.9µM*	?	-35.9%
CCN(CC)CCCNC(=O)c1cc(Nc2ccc(OC)cc2)nc2ccccc12	15.8%	.	-34.5%	-5.3%	1.0%	-5.9%
Cc1nc(Nc2cc(F)ccc2C)c2nnn(Cc3ccccc3)c2n1	18.6%	9.7%	?	23.8µM*	?	14.7%
COc1ccc(-c2noc(CCC(=O)N3CCN(c4ccccc4F)CC3)n2)cc1	32.2%	9.3%	-23.0%	-25.1%	-20.6%	.
O=C1C(=O)N(Cc2cccnc2)C(c2cccc([N+](=O)[O-])c2)/C1=C(\O)c1ccc2c(c1)OCCO2 (stereo not drawn)	43.5%	.	56.2µM*	-15.7%	-9.6%	-23.1%
CCOC(=O)[C@]12CCCC=C1N(Cc1ccccc1)C(=O)[C@H](CC(=O)NCc1ccc(C)o1)C2	.	.	.	-0.4%	.	.
Cc1cc(Nc2cccc(C(F)(F)F)c2)nc2ccc(NC(=O)c3cccnc3)cc12	39.1%	.	-9.6%	.	-1.1%	15.9%
S=C(c1ccc(-c2cccc(Cl)c2)o1)N1CCCCC1	?	.	28.2µM*	?	3.6%	31.6µM*
CCC(=O)N1CCc2cc(S(=O)(=O)NC(CC(C)C)C(=O)NCc3ccc(C)cc3)ccc21 (stereo not drawn)	46.9%	.	-4.3%	.	-5.0%	.
Cc1ccc(-c2nc3ccccc3c(=O)n2NC(=S)N(C)C)cc1	?	6.3%	-10.7%	26.7µM*	-21.8%	7.4%
CCOC(=O)Cc1ccc(NC(=O)NCc2ccc3c(c2)CCN3C(=O)CC)cc1	20.0%[57 µM]	.	-11.2%	.	5.5%	-0.3%
COc1ccc(-n2c(SCC(=O)Nc3ccc(C(=O)O)cc3)nnc2-c2cccs2)cc1	29.7%	4.1%	79.4µM*	-7.2%	-16.4%	-2.7%
Cc1nc(Cl)c2c(n1)NC1=C(O2)C(=O)CCC1	29.4%	-0.2%	0.7%	21.2µM*	4.4%	7.0%
CC(C)NC(=O)C1(C)CCCN1Cc1ccccc1C#N (stereo not drawn)	.	.	.	-4.9%	.	.
O=S(=O)(c1ccc2c(c1)OCCO2)N1CCN(S(=O)(=O)c2ccccc2OC(F)(F)F)CC1	.	.	-11.0%	.	.	.
Cn1ccc2cc(S(=O)(=O)N3CCCN(C(=O)Nc4ccccc4Br)CC3)ccc21	6.0%[57 µM]	.	-25.2%	.	-5.6%	-14.4%
O=C(O)c1cccnc1SC1CC(=O)N(Cc2ccccc2)C1=O (stereo not drawn)	7.2%	6.4%	-14.5%[11.4 µM]	3.77µM*	-10.3%	-1.5%
N#CC1=C(N)OC2=C(CCC/C2=C/c2ccoc2)C1c1ccoc1 (stereo not drawn)	.	15.8µM*	.	.	.	?
CC(C)(C)C1CCc2c(sc3nc(-c4cc5cc(Cl)ccc5oc4=O)[nH]c(=O)c23)C1 (stereo not drawn)	-4.5%	.	-13.2%	.	15.4%	-7.3%
O=[S+]([O-])(/C=C/c1nc(Nc2cc(F)cc(F)c2)c2ncn(CC(F)F)c2n1)c1ccccc1	.	.	-15.1%	.	.	.
O=C(Cc1nc2ccccc2[nH]1)N/N=C/c1ccccc1	2.5%	-7.7%	-30.6%	26.7µM*	?	6.4%
CCC1=NN2C(=N)/C(=C\c3cccn3-c3c(C)cccc3C)C(=O)N=C2S1	9.5%	-14.7%	-33.1%	?	12.3%	-21.0%
O=C1c2ccccc2C(=O)N1CCc1csc(NNc2nc(CCN3C(=O)c4ccccc4C3=O)cs2)n1	-12.3%	.	?	?	25.8%	35.5µM*
CN=c1scc(-c2ccc(F)cc2)n1/N=C/c1ccc(O)c(O)c1	39.8µM*	.	31.6µM*	-7.0%	-4.1%	10µM*
SMILES	HP1b chromo inh	L3MBTL1 block	JMJD2A Tudor	PLK1 PBD block	VDR inhibitor	BAZ2B block
COc1cccc(C(c2nnnn2Cc2ccccc2)N2CCN(C3CCCC3)CC2)c1OC (stereo not drawn)	16.7%	-5.4%	-29.2%	-7.5%	-9.5%	?
Cc1ccc(S(=O)(=O)N2CCOCC2)cc1NC(=O)CNCC1CCCCC1	-19.0%	5.3%	3.98µM*	-0.1%	-24.2%	.
COc1ccc(N(CC(=O)Nc2cc(C)ccc2C)S(=O)(=O)c2ccccc2[N+](=O)[O-])c(OC)c1	-20.0%	3.2%	?	11.9µM*	-11.1%	-23.4%
CCN(CC)C(=O)C1=C(C)N(Cc2ccc(F)cc2)C(=O)C(CC(=O)NCC2CCCCC2)C1 (stereo not drawn)	.	.	.	1.8%	.	.
O=c1c(-c2cccc([N+](=O)[O-])c2)[n+]([O-])c2ccccc2n1O	-0.6%	.	56.2µM*	-2.1%	-11.7%	?
Cc1ccc(NC(=O)c2ccc(=O)n(Cc3ccccc3C)c2)c(C)c1	14.0%[57 µM]	.	-2.6%	.	3.3%	3.9%
CCC(C(=O)N1CCN(c2ncccn2)CC1)c1ccccc1 (stereo not drawn)	-7.4%	.	-3.7%[11.4 µM]	23.8µM*	-25.6%	-18.3%
Cc1ccc(Nc2n[nH]c(=S)s2)cc1	.	.	.	23.8µM*	.	.
Cc1cc2c(NCc3ccccc3)ncnc2s1	47.5%	7.2%	-6.2%	-10.3%	13.0%	-31.9%
Cc1snc(SCC(=O)c2ccc(Cl)cc2)c1C#N	21.0%	16.1%	27.3%	21.2µM*	-25.3%	25.5%
Cc1c(C(=O)NNC(=O)c2ccccc2O)oc2ccccc12	.	.	.	-5.0%	.	.
COc1cc2ccccc2cc1C(=O)NC(=S)Nc1cccc(C(=O)O)c1	-9.2%	-21.8%	-27.8%	?	-12.6%	79.4µM*
COc1cc2ccccc2cc1C(=O)NC(=S)Nc1ccc(C(=O)O)cc1	-0.9%	.	50.1µM*	29.9µM*	-1.5%	50.1µM*
COc1ccc(-c2cc(C(F)(F)F)c(C#N)c(SCC(=O)O)n2)cc1OC	.	-1.4%	.	.	.	38.3%
CC(C)c1ccc(C2(O)C(=O)Nc3cc(Br)ccc32)c(O)c1 (stereo not drawn)	-14.2%	.	?	26.7µM*	?	-15.8%
CCOC(=O)c1nnc2ccnn2c1N	2.1%	2.4%	89.1µM*	-1.1%	-2.0%	-3.3%
COc1cc(C2CC(=O)Nc3c2c(C)nn3-c2nncc(-c3ccc(C)cc3)n2)cc(OC)c1OC (stereo not drawn)	40.9%	.	-16.9%	.	22.1%	-0.2%
O=C(NCC1CCCO1)c1c[nH]c2ccc(S(=O)(=O)Nc3ccc(F)cc3F)cc2c1=O (stereo not drawn)	7.1%	.	-5.7%	.	-8.9%	.
Cc1ccc(C(=O)NNc2c3ccccc3nc3ccccc23)cc1	-12.6%	-19.8%	-34.5%	-4.5%	2.4%	?
CCOc1ccc(NC(=O)Cn2c(=O)n(Cc3ccco3)c(=O)c3ccc(C(=O)NC4CCCC4)cc32)cc1	20.0%	.	-11.7%	.	-1.1%	.
CCc1cccc2sc(N3CCN(C(=O)c4ccc([N+](=O)[O-])o4)CC3)nc12	?	-19.7%	22.4µM*	-4.0%	-15.6%	?
O=C(O)CN1C(=O)/C(=C2\SC(=S)N(C(Cc3ccccc3)C(=O)O)C2=O)c2ccccc21 (stereo not drawn)	-14.8%	-5.6%	-26.5%	-15.4%	3.5%	56.2µM*
O=C1CCc2cc(S(=O)(=O)Nc3cccnc3)ccc2N1	.	.	-13.6%	.	.	.
Cc1ccccc1CSCCNC(=O)CN(c1ccccc1)S(=O)(=O)N(C)C	4.8%	.	44.7µM*	.	-2.6%	-7.3%
